Bioassay records: PubChem BioAssay, The Scripps Research Institute Molecular Screening Center
Only some compounds are listed: those with a hit (about 3.4% of all), similar ones and a draw of the others.
GPR151 activ – activators of human GPR151, primary screen, cell-based, PathHunter beta-arrestin, luminescence; PathHunter beta-arrestin GPR151 cells; activation, % at 11.2 µM; 1% of 650,000 active; AID 1508602, 2020; in the data active means activation above about 4.9%;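 further: 0% = median of compound wells and 100% = cells with positive control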
TEAD-YAP inh – TEAD-YAP interaction inhibition, primary screen, TEAD-YAP interaction inhibitor project, luminescence, HEK-TIYL cells; TEAD-Gal4/YAP UAS-luciferase luminescence; inhibition, % at 9.12 µM; 1.4% of 640,000 active; in the data active means inhibition above about 32%;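 further: 0% = median of test compound wells and 100% = reference inhibitor wells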
FBW7 act – FBW7 E3 ligase activators, primary screen, biochemical, AlphaScreen, human; AID 1259310, 2017; 0.13% of 650,000 active; AlphaScreen FBW7–phospho-cyclin E peptide binding, activator screen; F-box/WD repeat-containing protein 7 (Homo sapiens), Q969H0; normalized activity (activation), % at 26.1 µM; in the data active means normalized activity above about 1.9%;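 further: purified mutant Fbw7 with reduced substrate affinity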
MITF inh – MITF inhibitors, primary screen, biochemical, AlphaScreen, human. AlphaScreen MITF homodimerization, bead proximity signal. 0.91% of 650,000 active. inhibition, % at 2.6 µM; in the data active means inhibition above about 50%;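 further: 0% = vehicle wells with protein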
Target sequence (O75030 whole entry, looked up): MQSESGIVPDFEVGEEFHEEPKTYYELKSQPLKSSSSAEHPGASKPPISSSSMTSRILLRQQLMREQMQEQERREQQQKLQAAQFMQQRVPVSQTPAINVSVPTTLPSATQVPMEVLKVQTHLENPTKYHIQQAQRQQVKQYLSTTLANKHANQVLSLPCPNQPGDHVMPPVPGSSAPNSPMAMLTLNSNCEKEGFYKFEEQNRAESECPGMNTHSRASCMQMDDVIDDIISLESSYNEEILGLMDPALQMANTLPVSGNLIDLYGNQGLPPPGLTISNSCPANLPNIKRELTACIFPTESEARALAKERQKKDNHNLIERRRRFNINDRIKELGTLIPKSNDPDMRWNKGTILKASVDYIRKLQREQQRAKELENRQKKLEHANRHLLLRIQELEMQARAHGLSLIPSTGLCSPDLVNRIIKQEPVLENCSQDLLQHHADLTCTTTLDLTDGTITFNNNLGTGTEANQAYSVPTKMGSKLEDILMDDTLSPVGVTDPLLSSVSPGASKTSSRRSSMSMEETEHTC
GPR151 conf act – GPR151 activators, triplicate retest, confirmation, cell-based, PathHunter beta-arrestin, luminescence. shares compounds with GPR151 activ. GPR151 PathHunter beta-arrestin cells, 90 min; % of EA-reagent control over plate median. activation, % at 11.2 µM. 6,700 tested, under 10 active. AID 1508609, 2020;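 active means mean percent activation across replicates above the confirmation screen cutoff of 4.91%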
GPR119 ag – GPR119 activators in beta-arrestin cells, counter-screen for GPR151 activator project, cell-based, PathHunter beta-arrestin, luminescence, triplicate; shares compounds with GPR151 activ; 90 min; 0 = compound-well median, 100 = enzyme-acceptor control; activation, % at 11.2 µM; 0.3% of 6,700 active; AID 1508611, 2020;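 active means mean percent activation in the counterscreen above 29.09%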;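 further: counterscreen on off-target GPR119 to flag nonselective hits from the GPR151 activator screen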
Active calls of the source: *; . = not tested or not shown; ! = repeats disagree.

SMILES | GPR151 activ | TEAD-YAP inh | FBW7 act | MITF inh | GPR151 conf act | GPR119 ag
CCC[C@@H]1NC(=O)[C@H]2CN(S(=O)(=O)c3ccc4ccccc4c3)CCN2C1=O | 0 | -10 | 0 | 5 | . | .
CC1CCCN(CCCNC(=O)c2ccc3c(c2)NC(=O)C(N2CCOCC2)S3)C1 (configuration not stated) | 6.2* | -2 | 0 | -4 | 0 | -4
COc1ccc(CC(=O)Nc2ccc(-c3nnc(-c4ccccc4)o3)cc2)cc1OC | -1 | -16 | 0 | 22 | . | .
CC1=CC2=NC(=O)/C(=C\c3ccc(-c4cccc(Cl)c4)o3)C(=N)N2O1 | 5.9* | 7 | 0 | -1 | 0 | 11
CC(=O)Nc1ccc(NC(=O)COc2ccc(Br)cc2C)cc1 | 8.7* | -23 | 0 | 11 | 0 | -4
CNC(=O)OCc1ccc(-c2ccc(C)cc2)o1 | 0 | -26 | -1 | 1 | . | .
O=C(O)COc1cccc(/C=N/NC(=O)Cn2nnc(-c3ccccc3Cl)n2)c1 | 0 | 1 | 1 | 8 | . | .
CCOC(=O)c1c(N)sc(C(=O)Nc2ccccc2C)c1C | -1 | -17 | 0 | -12 | . | .
CCc1ccc(N2C(=O)CC(N3CCC(C(N)=O)CC3)C2=O)cc1 (configuration not stated) | 1 | 9 | 0 | -1 | . | .
Fc1ccc2c(c1)nc(NC1CCCCC1)c1nccn12 | 5.1* | 2 | 0 | 0 | -1 | -2
O=C(NC1CC1)c1csc(N2CCN(Cc3ccc4c(c3)OCO4)CC2)n1 | -1 | -8 | 0 | 2 | . | .
O=C1C(c2ccc(F)cc2)N(C2CCCCCCC2)C(=O)CN1C1CCCCCC1 (configuration not stated) | 8.2* | -4 | 1 | 4 | -1 | 0
Nc1nonc1-n1nnc(C(=O)N/N=C/c2cccs2)c1CN1CCc2ccccc21 | 2 | -1 | 0 | -6 | . | .
CN(C)c1ccc(CN(C(=O)c2ccccc2[N+](=O)[O-])C2CCS(=O)(=O)C2)cc1 (configuration not stated) | -1 | -8 | 0 | 20 | . | .
CCOC(=O)c1sc2nc(SCC(=O)NCc3ccccc3)n(Cc3cccs3)c(=O)c2c1C | 1 | -9 | 0 | -1 | . | .
CCOC(=O)N1CCN(C(=O)Cn2ccc3ccccc32)CC1 | 2 | 6 | 0 | 1 | . | .
Cn1cc(CC(=O)NCCN2CCN(Cc3ccccc3)CC2)c2ccccc21 | 5.2* | 4 | 0 | -13 | -1 | -9
O=C(Nc1ccc(F)cc1F)c1cccc(N2C(=O)c3ccccc3C2=O)c1 | -3 | -2 | 0 | 17 | . | .
CC(C)NC(=O)c1cccc2nc3ccccc3nc12 | 1 | 13 | 0 | 9 | . | .
C=CCn1c(SCC(=O)Nc2sc3c(c2C(=O)OCC)CCCCC3)nc2sc(-c3ccccc3)cc2c1=O | 6.3* | -3 | 0 | -4 | 1 | 18
COCCNC(=O)CN(C(=O)CCC(=O)Nc1nccs1)c1ccc2c(c1)OCO2 | 7.3* | 1 | 0 | -4 | 1 | 11
CC(=O)c1cccc(CN2CCCC(CNC(=O)c3cccs3)C2)c1 (configuration not stated) | 10* | 3 | 0 | -2 | 0 | -14
COC(=O)c1cc(Nc2cccc(F)c2)c2cccc(OC)c2n1 | 7.9* | 4 | 0 | -14 | 0 | -3
COc1ccc(CC2(CO)CCN(Cc3ccc(NC(C)=O)cc3)CC2)cc1 | 5.9* | 7 | 0 | 10 | 2 | -4
Cc1ccc(-n2ncc3c(NCc4cccnc4)ncnc32)c(C)c1 | 8.5* | 2 | 0 | 6 | -1 | -3
SMILES | GPR151 activ | TEAD-YAP inh | FBW7 act | MITF inh | GPR151 conf act | GPR119 ag
CCc1ccc(-c2cc(C(=O)N3CCN(C/C=C/c4ccccc4)CC3)c3ccccc3n2)cc1 | 5.3* | 47* | 0 | 2 | 1 | 11
CS(=O)(=O)N1CCC(C(=O)N2CCCC2c2nc3ccccc3[nH]2)CC1 (configuration not stated) | 0 | -6 | 0 | -2 | . | .
Cn1c(NN)nc2sc3c(c2c1=O)CCC(C(C)(C)C)C3 (configuration not stated) | 0 | 8 | 0 | 11 | . | .
CN(Cc1cccc(C(=O)NCCCCCCNS(=O)(=O)c2cccc3c(N(C)C)cccc23)c1)C(=O)Nc1ccc(-c2cn[nH]c2)cc1 | 5.7* | 21 | 3.1* | 19 | 0 | 9
CCCCCC(=O)N1c2ccccc2NC2=C(C(=O)CC(c3ccccc3OCCC)C2)C1c1ccc(OC)cc1 (configuration not stated) | 3 | 7 | 0 | 16 | . | .
CCN(CC(N)=O)S(=O)(=O)c1cc(Cl)ccc1Cl | 5.0* | -3 | 0 | -15 | 1 | 3
CCOC(=O)C1(Cc2ccc(Cl)cc2)CCN(CCC(C)O)CC1 (configuration not stated) | 5.0* | 6 | 0 | 15 | 0 | -11
COc1ccc(OC)c(-n2c(C)cn3c4c(=O)n(C)c(=O)n(C)c4nc23)c1 | -1 | -10 | 0 | -1 | . | .
O=C(Nc1cccc([N+](=O)[O-])c1)c1ccco1 | -1 | 2 | 0 | -1 | . | .
CCCCC[C@H](O)/C=C/[C@H]1C=CC(=O)[C@@H]1C/C=C\CCCC(=O)O | 1 | . | . | -3 | . | .
COc1ccc(OC)c(C2=NOC(C(=O)NCc3cccnc3)C2)c1 (configuration not stated) | 6.3* | 1 | 0 | -13 | 1 | 6
CCOC(=O)COc1ccc2c(=O)c(Oc3cccc(OC)c3)coc2c1 | 5.3* | 3 | 0 | 2 | 2 | 6
CCOc1cccc(CN2CCC(C(=O)NC(C)c3ccccc3)CC2)c1O (configuration not stated) | 5.6* | 1 | 0 | 0 | 0 | 6
Cc1ccc(C(=O)ON2C(=O)c3ccccc3C2=O)cc1C | 7.6* | -5 | 0 | 10 | 0 | 15
C[C@H]1Cc2c(-c3ccccc3)nc3c(c2CO1)CN(C(=O)Cc1cccs1)CC3 | -1 | . | 0 | -9 | . | .
CCOc1ccccc1CN(CCc1ccc2c(c1)OCO2)Cc1cc(OC)c(OC)cc1OC | -1 | 1 | 0 | 14 | . | .
COc1ccccc1NC(=O)C(=O)N/N=C/c1ccc2c(c1)OCO2 | 0 | -2 | 0 | -6 | . | .
COc1cc(/C=C2\SC(NC(C)=O)=NC2=O)cc(Br)c1OC(C)=O | 7.4* | 4 | 0 | 11 | 1 | -7
COC(=O)c1ccc(C(=O)OC)c(NC(=O)CSc2nnc(-c3ccco3)o2)c1 | 3 | -4 | 0 | -6 | . | .
